Bioassay records as filed in PubChem BioAssay.
DT40 TDP1 no CPT = qHTS for Inhibitors of human tyrosyl-DNA phosphodiesterase 1 (TDP1): qHTS in cells in absence of CPT. DT40 Tdp1-/- hTDP1 cells, no CPT, ATP luminescence, 48 h. Potency, µM (doses to about 46.2 µM), usual class: inhibitors. 420,000 compounds, 15% hits. AID 686978, 2013; also: nearly all actives have a fitted effect of over 55% in size
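Chicken DT40 Tdp1-/- cells stably complemented with human TDP1 were seeded at 400 cells/well with DMSO in place of 20 nM camptothecin. After compound pinning, cells grew at least 48 hr at 37 °C; viability read by CellTiter-Glo luminescence.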
TDP1 inh = TDP1 (human) enzyme inhibition | Q9NUW8 | recombinant TDP1, AlphaScreen DNA substrate cleavage | Potency, µM (doses to about 130 µM), hits mostly inhibitors | 350,000 compounds, 0.28% hits | AID 485290; also: nearly all actives have a fitted effect of over 40% in size
Target sequence (Q9NUW8 whole entry, looked up): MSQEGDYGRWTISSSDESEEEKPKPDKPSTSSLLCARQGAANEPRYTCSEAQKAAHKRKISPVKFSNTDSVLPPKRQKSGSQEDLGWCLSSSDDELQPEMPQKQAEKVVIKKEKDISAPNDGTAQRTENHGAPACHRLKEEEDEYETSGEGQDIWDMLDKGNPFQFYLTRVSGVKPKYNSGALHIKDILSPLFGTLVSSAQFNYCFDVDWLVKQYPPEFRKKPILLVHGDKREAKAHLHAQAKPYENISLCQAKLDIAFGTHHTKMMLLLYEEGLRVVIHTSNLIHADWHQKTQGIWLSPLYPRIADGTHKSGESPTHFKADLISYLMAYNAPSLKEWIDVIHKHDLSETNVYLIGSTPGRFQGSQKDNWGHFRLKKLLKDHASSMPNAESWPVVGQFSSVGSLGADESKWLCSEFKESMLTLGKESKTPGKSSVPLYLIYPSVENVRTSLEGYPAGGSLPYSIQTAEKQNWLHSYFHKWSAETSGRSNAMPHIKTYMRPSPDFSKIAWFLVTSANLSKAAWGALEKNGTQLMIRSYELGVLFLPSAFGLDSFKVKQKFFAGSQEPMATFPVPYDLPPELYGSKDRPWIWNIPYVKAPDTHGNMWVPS
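AlphaScreen read-out: signal falls as enzyme removes the 3' tyrosine-FITC from a 5'-biotinylated DNA oligo (15 nM, 5 min, RT). Enzyme was E. coli-made recombinant Tdp1 at 1 nM, exposed to compound for 15 min beforehand; beads 10 ug/ml, 10 min.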
ClpP mod = qHTS Assay for Activators of ClpP; AID 651965, 2013; ATP-dependent Clp protease proteolytic subunit (Bacillus subtilis (strain 168)), P80244; Potency, µM (titrated, usually from 57.5 µM); purified B. subtilis ClpP, FRET peptide cleavage, 20 min; 340,000 compounds, 1.9% hits; active = well fitted falling curve with a large enough effect; inconclusive = small, poorly fitted or top-dose-only effect; inactive = no such curve, though single readings can be large or run the other way; also: the source files actives as falling curves though it sought activators and does not explain the sign; nearly all actives have a fitted effect of over 65% in size
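Purified B. subtilis ClpP, 10 microg/mL final in Tris/HCl pH8 with KCl, BSA, glycerol and Tween-20, cleaved an Abz/nitrotyrosine-quenched decapeptide. Fluorescence (ex 320, em 430) was read at 0 and 20 min at room temperature. Delta was normalized to 5.8 microM ADEP and DMSO/no-enzyme controls.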
DT40 TDP1 CPT = growth inhibition of DT40 Tdp1-/-;hTDP1 cells with camptothecin (screen for TDP1 inhibitors). 420,000 compounds, 12% hits. Potency, µM (titrated, usually from 46.2 µM), most hits filed as inhibitors. chicken DT40 Tdp1-/-;hTDP1 cells + 20 nM CPT, ATP luminescence, 48 h. AID 686979; also: nearly all actives have a fitted effect of over 55% in size
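Chicken DT40 Tdp1-/- cells complemented with human TDP1, 400 cells/well, exposed to compounds plus 20 nM camptothecin for at least 48 h at 37 C; viability read as ATP content by CellTiter-Glo luminescence.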
Large screens that a line does not name were inactive. Hits are enriched below; roughly 17% of the tested compounds scored in any of these assays. Unless noted, calls follow the shape of the dose curve; as a rule, active = well fitted curve in the direction sought with a large enough effect; inconclusive = small, poorly fitted or top-dose-only effect, or another doubt; inactive = no such curve, though single readings can be large; an effect the other way counts as inactive or inconclusive.

COc1cc(C(=O)Oc2cccc(/C=N/NC(=O)c3cc(C)[nH]n3)c2)cc(OC)c1OC	DT40 TDP1 no CPT 20.6µM, DT40 TDP1 CPT inconclusive (no result: ClpP mod)
CCNC(=O)C1CCCN(C(=O)c2ccccc2)CC1 (centres undefined)	none (no result: TDP1 inh)
CC1=C(C(=O)N(C(C)C)C(C)C)CC(CC(=O)NCc2cccc3ccccc23)C(=O)N1Cc1ccccc1 (centres undefined)	DT40 TDP1 no CPT 15µM, DT40 TDP1 CPT inconclusive (no result: TDP1 inh)
CCN(Cc1nc2cc(Cl)ccc2c(=O)[nH]1)C(=O)CN1C(=O)NC2(CCCCC2C)C1=O (centres undefined)	none
Cc1ccc(CNC(=O)COC(=O)c2cc3c(s2)CCC(C)C3)cc1 (centres undefined)	DT40 TDP1 no CPT inconclusive, DT40 TDP1 CPT 20.6µM
CCCc1nc2c3ccccc3ccn2c1CC1CCCCC1	DT40 TDP1 no CPT inconclusive, DT40 TDP1 CPT inconclusive (no result: TDP1 inh)
COc1cccc2oc3ccc(C#Cc4ccccn4)cc3c(=O)c12	DT40 TDP1 no CPT inconclusive, DT40 TDP1 CPT 12µM (no result: TDP1 inh)
Cc1ccc(S(=O)(=O)c2nc(-c3ccccc3Br)oc2N(C)C)cc1	DT40 TDP1 no CPT inconclusive, DT40 TDP1 CPT 21µM (no result: TDP1 inh)
CC(C)CC(NS(=O)(=O)c1ccc2c(c1)oc(=O)n2C)C(=O)NCCc1ccc(Cl)cc1 (centres undefined)	DT40 TDP1 CPT inconclusive
O=C(Cn1nc(-c2ccc(Cl)cc2)ccc1=O)NCCCN1CCN(Cc2ccccc2)CC1	DT40 TDP1 no CPT inconclusive, ClpP mod 32µM, DT40 TDP1 CPT inconclusive
CC(C)(C)NC(=O)C(c1cccc2ccccc12)n1c(=O)c(-c2cc3ccccc3[nH]2)nc2ccccc21 (centres undefined)	DT40 TDP1 no CPT inconclusive, DT40 TDP1 CPT inconclusive (no result: TDP1 inh)
Cc1ccc(-c2nc(-c3cc4cccc(OCc5cccc(C)c5)c4oc3=O)no2)cc1	DT40 TDP1 no CPT 9.2µM, DT40 TDP1 CPT inconclusive
CCN(C(=O)CCN1C(=O)S/C(=C\c2ccccc2)C1=O)C1CCS(=O)(=O)C1 (centres undefined)	DT40 TDP1 no CPT inconclusive, DT40 TDP1 CPT 16.4µM
Cc1csc(SCCn2c(N3CCN(c4ccccc4)CC3)nc3c2c(=O)[nH]c(=O)n3C)n1	DT40 TDP1 no CPT 26µM, DT40 TDP1 CPT 16µM
CC(=O)c1ccccc1OCC(O)CN1CCN(CCN2C(=O)c3cccc4cccc(c34)C2=O)CC1 (centres undefined)	DT40 TDP1 no CPT 6.51µM, DT40 TDP1 CPT 6.51µM (no result: ClpP mod)
O=C1c2cnc3nc(SCc4ccccc4)nn3c2CC2c3ccccc3CCN12 (centres undefined)	DT40 TDP1 no CPT 18.4µM, ClpP mod inconclusive, DT40 TDP1 CPT inconclusive
Cc1ncc(CO)c2c1Oc1nc(-c3ccccc3F)nc(SCC(=O)N3CCCCC3)c1C2	DT40 TDP1 no CPT inconclusive, DT40 TDP1 CPT inconclusive
CC(=O)Nc1ccc(NC(=O)C(=O)NCC(c2ccco2)N2CCc3ccccc3C2)cc1 (centres undefined)	DT40 TDP1 no CPT 20.6µM, DT40 TDP1 CPT 16.4µM (no result: TDP1 inh)
CCN1CCN(c2nnc(-n3cccc3C(=O)NCc3ccccc3OC)s2)CC1	DT40 TDP1 no CPT inconclusive, DT40 TDP1 CPT 16µM
CCCCNC(=S)N/N=C/C1=CCC2CC1C2(C)C (centres undefined)	DT40 TDP1 no CPT 18µM, DT40 TDP1 CPT inconclusive
Nc1c(C(=O)N/N=C/c2ccc(F)cc2)oc2nc(-c3ccccc3)cc(-c3ccco3)c12	DT40 TDP1 no CPT 10µM, DT40 TDP1 CPT 23µM (no result: TDP1 inh, ClpP mod)
C=CCSC(=C(C#N)C#N)c1cc2c([nH]1)CCCC2	DT40 TDP1 no CPT 12µM, DT40 TDP1 CPT 10µM
Cc1ccccc1NC(=O)c1sc2nc[nH]c(=O)c2c1C	DT40 TDP1 CPT inconclusive
COc1ccc(S(=O)(=O)c2c(C(=O)c3ccc(C)c(C)c3)cnc3ccc(C)cc23)cc1	DT40 TDP1 no CPT 6.5µM, DT40 TDP1 CPT 7.3µM
COCCOC(=O)C1=C(C)N=C2SCCC(=O)N2C1c1ccc(OCc2ccccc2)c(OC)c1 (centres undefined)	none
CC(=O)/C=C1/C(=O)Nc2ccccc21	DT40 TDP1 no CPT 3.7µM, DT40 TDP1 CPT 6.5µM
CO/N=C\c1ccc(C(=O)N2[C@H](c3ccc(C)cc3)[C@@H](C)CC[C@H]2C(=O)OC)cc1	none (no result: DT40 TDP1 no CPT, ClpP mod, DT40 TDP1 CPT)
COC(=O)c1cc2c([nH]c1=O)CC(c1ccccc1)CC2=O (centres undefined)	DT40 TDP1 no CPT inconclusive, DT40 TDP1 CPT inconclusive (no result: TDP1 inh)
O=C(O)C1C2CCCCC2=C2CCCCC2C1C(=O)Nc1nccs1 (centres undefined)	none (no result: TDP1 inh)
COc1ccccc1CNC(=O)c1cccn1-c1nnc(N2CCCC2)s1	DT40 TDP1 no CPT inconclusive, DT40 TDP1 CPT inconclusive
Fc1ccc(/C=C/c2nccc3ccccc23)cc1	DT40 TDP1 no CPT 14µM, DT40 TDP1 CPT 7.1µM (no result: TDP1 inh)
COc1ccc(C(=O)Cn2c(=N)n(C)c3ccccc32)cc1	DT40 TDP1 no CPT 21µM, DT40 TDP1 CPT inconclusive
Brc1ccc2nc(-c3ccccc3)c(Cc3ccsc3)n2c1	DT40 TDP1 no CPT 23µM, DT40 TDP1 CPT 26µM (no result: TDP1 inh)
Oc1ccc(CNc2ccccc2F)c2cccnc12	DT40 TDP1 no CPT 2.1µM, DT40 TDP1 CPT 2.1µM
Cc1ccc(-c2ccnc(-n3ncc(C(=O)NCCN4CCOCC4)c3C3CC3)n2)o1	DT40 TDP1 CPT 20.6µM (no result: TDP1 inh, ClpP mod)
CC(C)[C@@H](CC(=O)N[C@@H]1CCNC[C@H]1C(=O)N[C@H](CC(=O)N[C@@H](CCC(=O)O)CC(=O)O)Cc1ccccc1)NC(=O)C[C@H](Cc1c[nH]c2ccccc12)NC(=O)[C@@H]1CNCC[C@H]1N	none (no result: DT40 TDP1 no CPT, ClpP mod, DT40 TDP1 CPT)
COc1ccc(S(=O)(=O)N2CCCOC2CNC(=O)C(=O)NCCCn2ccnc2)cc1 (centres undefined)	none (no result: ClpP mod)
Cc1cccc(C)c1CC(=O)N1CCOCC1	none
CC(NC(=S)Nc1ccc(S(=O)(=O)N2CCOCC2)cc1)C1CC2CCC1C2 (centres undefined)	DT40 TDP1 no CPT 29.1µM, DT40 TDP1 CPT inconclusive
COc1ccc(-c2nc(N)ncc2Oc2ccccc2Br)c(O)c1	DT40 TDP1 no CPT inconclusive
Cc1cccn2c(=O)cc(CSc3nnc(NC(=O)COc4ccc(F)cc4)s3)nc12	none
CCCCN(CC)Cc1ccc(CNC(=S)Nc2c(C)cc(C)cc2C)o1	DT40 TDP1 no CPT inconclusive (no result: ClpP mod)
Cn1cc(-c2cc3n(n2)CCC(=O)N3CCCC(=O)NCc2ccc(F)cc2)c2ccccc21	DT40 TDP1 no CPT inconclusive, DT40 TDP1 CPT 16µM
COc1ccc(N(CC(=O)NCCSCc2ccc(C)cc2)S(=O)(=O)c2ccccc2)cc1	DT40 TDP1 no CPT 7.3µM, DT40 TDP1 CPT inconclusive
COc1ccc(CC(=O)NCCc2csc3nc(-c4ccccc4F)nn23)cc1	DT40 TDP1 CPT inconclusive
O=C1Nc2ccccc2Nc2ccc([N+](=O)[O-])cc21	none (no result: TDP1 inh, ClpP mod)
